Data taken from PubChem BioAssay (NCATS).
Inconclusive results are not listed. Activity calls are given as the source filed them. Calls follow the shape of the dose curve; as a rule, active = well fitted inhibition curve with a large enough effect; inconclusive = small, poorly fitted or top-dose-only effect; inactive = flat fitted curve, though single readings scatter.
% is scaled to controls: 0 for no effect and ±100 for the full control effect.

Assay: Primary qHTS for inhibitors of nuclear receptor binding SET domain protein 2 (NSD2) in an isogenic RCH-ACV NSD2 p.E1099K mutant (9B) (AID 1645876); also: nearly all actives have a fitted effect of over 70% in size
Conditions: RCH-ACV (leukaemia line) NSD2 E1099K (9B) viability, CellTiter-Glo, 72 h; series mostly up to 44.9 µM; activity change, negative = viability loss: at the top concentration
With `O=C(O)/C=C/c1ccc(O[C@@H]2O[C@H](CO)[C@@H](O)[C@H](O)[C@H]2O)cc1` the “activity change, negative = viability loss” value was 2.63% (inactive).
For `CCc1cc(CC[C@]2(C3CCCC3)CC(O)=C(Cc3nc4nc(C)cc(C)n4n3)C(=O)O2)cc(CC)n1`, the “activity change, negative = viability loss” value was -10.4% (inactive).
In the case of `C=C(C)C(O)COc1ccc(CC(=O)O)cc1` (stereo not given), the “outcome” value is reported as “inactive”.
In the case of `CC(=O)OC/C(=C/C(=O)O)CC[C@@H]1C(C)=CC(=O)[C@@H]2C(C)(C)CCC[C@@]12C`, the “activity change, negative = viability loss” value is reported as -18.6% (inactive).
For `CC1=C(CO)CC(C(C)C2CCC3C4CC=C5CC(OC6OC(COC7OC(CO)C(O)C(O)C7O)C(O)C(O)C6O)CC(O)C5(C)C4CCC23C)OC1=O` (stereo not given), the “activity change, negative = viability loss” value was -3.64% [at 17.3 µM] (inactive).
In the case of `C=C1CCC2[C@](C)(CCC[C@]2(C)C(=O)O)[C@H]1CC/C(C)=C/C(=O)OC` (stereo not given in full), the “activity change, negative = viability loss” value is reported as -8.82% (inactive).
With `CC1(C)C(=O)CCC2(C)C1C(O)C=C1COC(=O)C12O` (stereo not given) the “activity change, negative = viability loss” value was -11% (inactive).
In the case of `COC(=O)C[C@@H]1C(C(=O)O)=CO[C@@H](O[C@@H]2O[C@H](CO)[C@@H](O)[C@H](O)[C@H]2O)/C1=C\COC(=O)/C=C/c1ccc(O)c(OC)c1`, the “outcome” value is reported as “inactive [at 17.3 µM]”.
For `C[C@H]1[C@H](C)C[C@@H](C(=O)O)C2CC[C@]3(C)C(=CC[C@@H]4[C@@]5(C)CC[C@H](O)C(C)(C)[C@@H]5CC[C@]43C)[C@@H]21` (stereo not given in full), the “outcome” value was “inactive”.
With H-DPPDPDRFYGMM-NH2 the “outcome” value was “inactive [at 17.3 µM]”.
